High-throughput results deposited in PubChem by National Center for Advancing Translational Sciences (NCATS).
Shiga toxin inh: inhibitors of Shiga toxin in Vero cells | Vero cells, Shiga toxin protein synthesis inhibition reporter | inhibition, % at 38.7 µM | 9.2% of 290,000 active; in the data active means inhibition mostly above about 28%, no sharp cut-off; inactive means mostly below about 43%; further: 0% is about no effect
FBPA Giardia inh: blocks Giardia fructose-bisphosphate aldolase activity | A8B2U2 | purified Giardia FBPA | Potency, µM (doses to about 59.6 µM), for the others: at the highest dose activity, negative = inhibition, actives largely listed as inhibitors | 0.71% of 290,000 active; further: potency means the concentration at half of the fitted maximal effect; on the % scale 0 is the no-effect control and ±100 the full control effect; nearly all actives have a fitted effect of over 55% in size
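Giardia FBPA (40 nM reagent) was preincubated 10 min at RT with compound (up to 57.5 uM final), then substrate plus GAPDH/TPI/NAD/arsenate coupling system with diaphorase/resazurin was added; resorufin fluorescence (525/598 nm) was read after 20 min.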
LmPK inh: LmPK (Leishmania mexicana) enzyme inhibition; 0.37% of 290,000 active; purified LmPK, Kinase-Glo ATP luminescence, 1 h; Q27686; Potency, µM (top dose mostly 57.5 µM), for the others: top-dose activity change, negative = inhibition, usual class: inhibitors; AID 1721; further: potency means the concentration at half of the fitted maximal effect; on the % scale 0 is the no-effect control and ±100 the full control effect
Target sequence (Q27686 whole entry, looked up): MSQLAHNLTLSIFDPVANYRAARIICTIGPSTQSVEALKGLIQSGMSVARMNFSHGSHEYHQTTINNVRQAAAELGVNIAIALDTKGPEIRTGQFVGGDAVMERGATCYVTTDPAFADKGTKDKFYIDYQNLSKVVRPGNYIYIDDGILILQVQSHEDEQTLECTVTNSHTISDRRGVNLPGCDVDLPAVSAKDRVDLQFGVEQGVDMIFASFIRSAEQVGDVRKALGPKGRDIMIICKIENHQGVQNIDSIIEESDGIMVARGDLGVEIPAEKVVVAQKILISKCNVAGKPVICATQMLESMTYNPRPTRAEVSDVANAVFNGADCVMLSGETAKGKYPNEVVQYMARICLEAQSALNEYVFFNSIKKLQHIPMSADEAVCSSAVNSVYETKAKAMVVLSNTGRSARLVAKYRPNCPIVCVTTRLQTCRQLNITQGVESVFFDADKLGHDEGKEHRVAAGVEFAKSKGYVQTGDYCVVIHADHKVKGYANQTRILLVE
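0.1 nM LmPK, 0.5 mM PEP, 0.1 mM ADP; 50 mM imidazole pH 7.2, 7 mM MgCl2, 50 mM KCl; 1 h RT. Kinase-Glo luminescence readout, normalized to no-enzyme (full inhibition) and uninhibited wells.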
Tb PYK inh: blocks Trypanosoma brucei pyruvate kinase; 0.12% of 410,000 active; Potency, µM (highest dose often 76.8 µM), inactives show at the top dose activity, negative = inhibition, usual class: inhibitors; AID 624173; Q57TT1; TbPYK enzyme, Kinase-Glo Plus ATP luminescence, 45 min; further: potency means the concentration at half of the fitted maximal effect; on the % scale 0 is the no-effect control and ±100 the full control effect; nearly all actives have a fitted effect of over 50% in size
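Activity of T. brucei pyruvate kinase was followed by Kinase-Glo Plus luminescence after the enzyme reacted 45 min at room temperature with 130 uM ADP (final) and substrate. Test compounds were added before ADP at multiple concentrations.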
Sm TGR block: inhibitors of Schistosoma mansoni thioredoxin glutathione reductase; Q962Y6; purified TGR, DTNB reduction, TNB absorbance 405 nm; Potency, µM (series often up to 114 µM), without a hit: top-dose activity change, negative = inhibition, most hits filed as inhibitors; 3% of 360,000 active; AID 485364; further: potency means the concentration at half of the fitted maximal effect; on the % scale 0 is the no-effect control and ±100 the full control effect; nearly all actives have a fitted effect of over 60% in size
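First, TGR (20 nM dispensed) and NADPH were mixed with compound. Second, a 15 min room-temperature incubation followed. Third, further NADPH and then DTNB were added to start the reaction. Finally, TNB absorbance was monitored kinetically.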
Cycloheximide cs: counter-screen hit for Shiga toxin inhibitors, cycloheximide | 12% of 300,000 active | cell reporter, cycloheximide protein synthesis inhibition counterscreen | max response, %; in the data active means max response mostly above about 13%, no sharp cut-off; inactive means mostly below about 14%; further: read at 38.3 µM for the half of the compounds with a filed dose; 0% is about no effect
* hit, by the source's call; [ ] = dose if it differs, or a comment. Shown is part of a subset that was picked to be rich in hits. Unless noted, the call rests on the fitted dose curve; in most records, active means well fitted curve in the direction sought with a large enough effect; inconclusive means small, poorly fitted or top-dose-only effect, or another doubt; inactive means no such curve, though single readings can be large; an effect the other way counts as inactive or inconclusive.

For COc1ccc(NC(C)=O)cc1S(=O)(=O)Nc1ccccc1C(=O)NCCc1ccccc1 the results were Shiga toxin inh 89*, LmPK inh -1%, Tb PYK inh -4%, Sm TGR block 8% and Cycloheximide cs 44*.
`Cc1c2cnn(-c3ccccc3)c(=O)c2c(C)n1CCCC(=O)Nc1ccc(F)cc1F` gave Tb PYK inh 1% and Sm TGR block inconclusive.
For Cc1ccc(S(=O)(=O)N2CCC(C(=O)Nc3ccc(C)c(Cl)c3)CC2)cc1 the results were Tb PYK inh -2% and Sm TGR block -6%.
For Cc1sc2nc3ccc(NCc4ccco4)nn3c(=O)c2c1C the results were Shiga toxin inh -9, FBPA Giardia inh 0%, LmPK inh -4%, Tb PYK inh -11%, Sm TGR block 35µM* and Cycloheximide cs 5.
For CC(=O)C(C(c1ccccc1)N1CCCc2ccccc21)N1CCOCC1 (stereo not given) the results were Tb PYK inh -1%.
For CS(=O)(=O)Nc1ccc(-c2cn3c(n2)SCC3)cc1 the results were Shiga toxin inh 33, FBPA Giardia inh -16%, LmPK inh 4%, Tb PYK inh -17%, Sm TGR block 4% and Cycloheximide cs 15.
For Cc1ccnc(SCC(=O)c2cc3ccccc3o2)n1 the results were Shiga toxin inh 25, FBPA Giardia inh -15%, LmPK inh 1%, Tb PYK inh 6%, Sm TGR block -12% and Cycloheximide cs 13*.
For COc1cccc(CNC(=O)CCS(=O)(=O)c2cccc3nonc23)c1 the results were Shiga toxin inh 13, FBPA Giardia inh 0%, LmPK inh -4%, Tb PYK inh -2%, Sm TGR block 45µM* and Cycloheximide cs -3.
For O=C(O)c1ccc(-c2ccccn2)s1 the results were Shiga toxin inh 29*, FBPA Giardia inh 8%, LmPK inh -2%, Tb PYK inh -11%, Sm TGR block -2% and Cycloheximide cs 45*.
Screening O=C(c1cn(-c2ccc(Cl)c(Cl)c2)nn1)C1CC1 returned Shiga toxin inh 51*, FBPA Giardia inh 2%, LmPK inh -1%, Tb PYK inh -1%, Sm TGR block 5% and Cycloheximide cs 37*.
CC(=O)Oc1ccc(/C=C2/CCc3ccccc3C2=O)cc1 was read as Shiga toxin inh 16, FBPA Giardia inh 3%, LmPK inh 14µM*, Tb PYK inh inconclusive, Sm TGR block -4% and Cycloheximide cs 16*.
Cn1ccnc1SCC(=O)c1ccc(O)cc1 was read as Shiga toxin inh 37, FBPA Giardia inh -11%, LmPK inh -30%, Tb PYK inh -30%, Sm TGR block 9% and Cycloheximide cs 26*.
For CO/N=C/c1ccc(Oc2ccc(C)cc2)c([N+](=O)[O-])c1 the results were Shiga toxin inh 64, FBPA Giardia inh -4%, LmPK inh 8%, Tb PYK inh -15%, Sm TGR block 4% and Cycloheximide cs 43*.
For CN(C)c1ccc(/C=C/c2nc3ccccc3c(=O)[nH]2)cc1 the results were Shiga toxin inh 39*, FBPA Giardia inh 8%, LmPK inh -16%, Tb PYK inh -27%, Sm TGR block 6% and Cycloheximide cs 34*.
O=C(CSc1ncccn1)N/N=C/c1ccc2c(c1)OCO2 was read as Shiga toxin inh 25, FBPA Giardia inh 8%, LmPK inh -1%, Tb PYK inh 0%, Sm TGR block -12% and Cycloheximide cs 34*.
CN(Cc1cnn(C)c1)Cc1nc(COc2ccccc2)no1 was read as Shiga toxin inh 33, FBPA Giardia inh -1%, LmPK inh -2%, Tb PYK inh -8%, Sm TGR block -23% and Cycloheximide cs 14*.
COCCCNC(=O)CSc1nc2c(sc3ccccc32)c(=O)n1CCc1ccc(OC)c(OC)c1 was read as Tb PYK inh 1% and Sm TGR block -8%.
For O=C(NC(=S)NNS(=O)(=O)c1ccccc1)c1cccnc1 the results were Shiga toxin inh -12, FBPA Giardia inh 0%, LmPK inh -1%, Tb PYK inh -27%, Sm TGR block 8.9µM* and Cycloheximide cs -1.
Screening CCCCNC(=O)Nc1nnc(-c2ccccc2)o1 returned Shiga toxin inh 13, FBPA Giardia inh 10%, LmPK inh 1%, Tb PYK inh 3%, Sm TGR block 6% and Cycloheximide cs 29*.
`Cc1cc(C)cc(NC(=O)c2ccc3c(O)c(S(=O)(=O)c4ccccc4)c(=O)[nH]c3c2)c1` gave Tb PYK inh -4% and Sm TGR block -2%.
`Cc1cccc(Nc2ccc(C(=O)N3CCOCC3)cn2)c1` gave Shiga toxin inh 66*, FBPA Giardia inh 4%, LmPK inh 3%, Tb PYK inh 1%, Sm TGR block -12% and Cycloheximide cs 46*.
Screening Cc1ccc(C(C)C)c(OCC(=O)Nc2nc3c(s2)CCCC3)c1 returned Tb PYK inh -1% and Sm TGR block 7%.
`O=C1S/C(=C\c2ccc(N3CCOCC3)o2)C(=O)N1Cc1ccc(F)cc1` gave Shiga toxin inh -18, FBPA Giardia inh inconclusive, LmPK inh -4%, Tb PYK inh inconclusive, Sm TGR block 5µM* and Cycloheximide cs -4.
Screening Cc1ccc(OCCOc2ccc(Cl)cc2Cl)c([N+](=O)[O-])n1 returned Shiga toxin inh 106*, FBPA Giardia inh 2%, LmPK inh 4%, Tb PYK inh -4%, Sm TGR block -10% and Cycloheximide cs 52*.
For CCCCSCc1nc2ccccn2c1Br the results were Shiga toxin inh 56*, FBPA Giardia inh 2%, LmPK inh 9%, Tb PYK inh 0%, Sm TGR block -11% and Cycloheximide cs 31*.
For Cn1nc(C(C)(C)C)cc1C(=O)N1CCCCC1c1cc(C(=O)Nc2ccccc2)no1 (stereo not given) the results were Tb PYK inh 2%.
For Cc1nc2ccc(S(=O)(=O)N(CC(=O)Nc3cccc(C)c3C)Cc3ccccc3)cc2s1 the results were Tb PYK inh 0% and Sm TGR block 4%.
Screening O=C1CCCc2cc(S(=O)(=O)NCC3CCC(C(=O)Nc4ccc(Cl)cc4)CC3)ccc2N1 (stereo not given) returned Tb PYK inh 1% and Sm TGR block 8%.
Screening COc1ccccc1OCC(=O)Nc1nc2c(s1)CC(C)CC2 (stereo not given) returned Tb PYK inh -2% and Sm TGR block 1%.
`Cc1cccc2sc(NC(=O)C3CSC4(C)CCC(=O)N34)nc12` (stereo not given) gave Shiga toxin inh -5, LmPK inh 0%, Tb PYK inh 4%, Sm TGR block -7% and Cycloheximide cs 2.
Screening Cc1c(C(=O)Nc2cccc(C(F)(F)F)c2)oc2ccc3c(c12)C(=O)CC(C)(C)O3 returned Tb PYK inh -1% and Sm TGR block -1%.
